Rows were chosen to be rich in hits. Some 13% of all compounds tested hit in one or more screens of this group.
HCMV inh – qHTS Assay for inhibitors of the human cytomegalovirus (HCMV) | HFF cells, HCMV-luciferase reporter, 72 h; active compounds read low | activity change, negative = inhibition, % at 57.5 µM | 410,000 tested, 4.5% active | AID 1259415, 2018; in the data active means activity change below about -60%; inconclusive means no clear call, values can overlap the other calls; inactive means above about -39%
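Cell-based, HFFs, 1000 cells/well, 16 h 37C; cpds in DMSO + HCMV-luc, MOI 1 PFU/cell; 72 h 37C; OneGlo luminescence after 5 min RT; norm. to buffer vs Salinomycin 10uM.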
Pf growth 96h – Primary qHTS for delayed death inhibitors of the malarial parasite plastid, 96 hour incubation; 320,000 tested, 6.9% active; AID 504834, 2011; P. falciparum luciferase reporter growth, 96 h; Potency, µM (titrated, usually from 28.7 µM), for inactives: top-dose activity change, negative = inhibition, hits mostly inhibitors; further: potency means the concentration at half of the fitted maximal effect
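Luminescence readout: decreased luciferase signal marks inhibited growth of reporter-expressing P. falciparum in infected red cells (2% hematocrit, 0.05% parasitemia final), exposed to compound two generations (96 h, 37 C, 5% CO2).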
Pf growth 48h – Primary qHTS for delayed death inhibitors of the malarial parasite plastid, 48 hour incubation. AID 504832, 2011. P. falciparum luciferase growth in erythrocytes, 48 h. Potency, µM (top dose mostly 28.7 µM), without a hit: at the top dose activity change, negative = inhibition, actives largely listed as inhibitors. 310,000 tested, 5.9% active; further: potency means the concentration at half of the fitted maximal effect
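Cell-based growth assay: transgenic P. falciparum expressing firefly luciferase, cultured in red cells within RPMI 1640 containing 0.5% w/v Albumax, 24 mM bicarbonate and gentamycin. A drop in luciferase activity indicates inhibition.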
HCV inh – qHTS Assay for Inhibitors of Hepatitis C Virus (HCV). Huh7.5.1 HCVcc-Cre infection, luciferase reporter, 44 h. AID 651820, 2012. Potency, µM (series often up to 41.8 µM), inactives show at the top dose activity change, negative = inhibition, most hits filed as inhibitors. 340,000 tested, 3.4% active; further: potency means the concentration at half of the fitted maximal effect
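HCVcc-Cre virus at an moi near 0.5 was added right after compound to cells cultured 4 h from seeding (1,000 cells/well). Luciferase activity was determined 44 h later, 15 min after substrate addition at RT.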
An asterisk follows results filed as active; ? = inconclusive; / = no result shown; ! = not active in a repeat. Unless noted, the call rests on the fitted dose curve; in most records, active means well fitted inhibition curve with a large enough effect; inconclusive means small, poorly fitted or top-dose-only effect, or another doubt; inactive means no such curve, though single readings can be large or run the other way. On the % scale 0 is the no-effect control and ±100 the full control effect.

SMILES	HCMV inh	Pf growth 96h	Pf growth 48h	HCV inh
COc1cc(C(CCN2CCCC(C)C2)c2c(OC)cc(OC)c3c(-c4ccccc4)cc(=O)oc23)cc(OC)c1OC (centres undefined)	/	2.94µM*	7.38µM*	?
Cc1cc(C)c2c(CC(=O)N(Cc3ccccc3)C3CCS(=O)(=O)C3)coc2c1 (centres undefined)	20.2	/	/	/
Cc1oc2ccc(O)c(CN3CCCC3)c2c1C(=O)Nc1cccc(Cl)c1C	-6.4	/	/	/
O=C(Cn1cnc2c(oc3nc4c(cc32)CCCC4)c1=O)Nc1cccc(Cl)c1	34.0	?	-17.5%	25.1µM*
CC1CCN(C(=O)c2ccc(CNS(=O)(=O)c3ccc(C(C)(C)C)cc3)cc2)CC1	-37.3	/	/	22.4µM*
O=C(NC1CC1)c1cc(-c2ccc(Br)cc2)nc2ccccc12	0.0	?	?	4.4%
COc1cc(C(=O)Nc2cccc(OCc3cc(=O)n4cc(C)sc4n3)c2)cc(OC)c1OC	-10.9	/	/	/
CCOC(=O)C1(C)CCN1C(=O)c1ccc2c(c1)CCO2 (centres undefined)	0.9	/	/	/
COc1cccc(NC(=O)CCS(=O)(=O)c2ccc3c(c2)oc(=O)n3C)c1	6.4	?	7.0%	-1.0%
COc1ccc(Cl)cc1Nc1nc(-c2sc(NC(=O)c3ccccc3)nc2C)cs1	/	2.94µM*	1.85µM*	/
Fc1ccc(-c2cc(C(F)(F)F)nc(-n3cc(Cl)cn3)n2)cc1	?	-17.9%	0.0%	?
COCc1cccc(C2=CC(=O)C[C@H](c3ccc(OC)cc3)C2)c1	37.9	28.6%	-2.4%	?
COc1cc(CCCN2C(=O)C(=O)NC[C@@H]2Cc2ccc(O)cc2)cc(OC)c1OC	26.8	57.7%	35.6%	11.1%
CCOc1ccccc1NC(=O)C(OC(=O)c1ccc(CC)cc1)c1ccccc1 (centres undefined)	?	?	?	-0.3%
O=C(CCNS(=O)(=O)c1ccc(Br)s1)N1CCN(c2ccccc2)CC1	?	11.7µM*	-6.4%	-15.1%
COc1cc(/C=C/C(=O)NCCc2ccc(S(N)(=O)=O)cc2)ccc1OCC#N	?	11.7µM*	?	-5.0%
CCOc1ccc(-c2cc(C(=O)NN3CCN(C)CC3)c3cc(Cl)ccc3n2)cc1	?	4.15µM*	2.33µM*	-0.5%
CCOC(=O)c1ccccc1NC(=O)N1CCN(Cc2cc(=O)n3nc(-c4ccccc4)sc3n2)CC1	5.5	/	/	/
Clc1ccccc1-c1cnc2sc(NCc3ccc4c(c3)OCO4)nn12	-19.4	/	/	/
COCCCNC(=O)c1sc2nc3n(c(=O)c2c1C)CCC3	26.7	/	/	/
COc1ccccc1OCCC(=O)NCc1ccc2c(c1)OCO2	35.8	-25.5%	18.4%	8.3%
COC(=O)c1ccc(NC(=O)CCN2CCCCC2)cc1	18.3	1.47µM*	-10.4%	-7.3%
COCCCNC(=O)c1ccc([N+](=O)[O-])cc1	-0.3	4.9%	30.0%	4.6%
CC(=O)C1=C(c2ccccc2)N(C(C)=O)n2c(C)nnc2S1	?	-20.2%	2.33µM*	?
CCOC(=O)c1c(C)oc2nc(C)nc(NCc3cccc(Cl)c3)c12	1.8	/	/	/
SMILES	HCMV inh	Pf growth 96h	Pf growth 48h	HCV inh
COc1ccc(-c2nn(C)c3sc(C(=O)Nc4cccc(F)c4)cc23)cc1OC	-85.0*	/	/	/
O=C(/C=C/c1ccccc1Cl)c1ccc[nH]1	-62.5*	?	38.9%	?
CC(C)(C)C1CCC(C(=O)OCC(=O)Nc2ccc3[nH]c(=O)[nH]c3c2)CC1 (centres undefined)	-72.2*	-8.1%	-1.5%	18.7%
CC1C/C(=N/N2C(=O)CSC2=S)CC(C)(C)C1 (centres undefined)	-70.2*	13.1µM*	31.4%	1.8%
COc1cc(CC(NC(C)=O)C(=O)NC2CCN(c3nc(OC)nc(OC)n3)CC2)cc(OC)c1 (centres undefined)	-28.9	5.22µM*	13.1µM*	10.9%
CC(C)(C)NC(=O)CCN(/N=C/c1ccc([N+](=O)[O-])o1)C1=NS(=O)(=O)c2ccccc21	-94.7*	?	-17.9%	?
O=C(Nn1cnnc1)c1cc(-c2cccc(Br)c2)nc2ccccc12	9.1	101.4%	86.7%	1.2%
COC(=O)c1ccc(N/C=C/C(=O)c2ccccc2)cc1	67.7	13.1µM*	160.9%	-15.9%
CC1CCN(S(=O)(=O)c2cc(C(=O)NCCc3ccccc3)n(C)c2)CC1	-18.9	/	/	/
Cn1c(=O)c2c(nc(SCC(=O)N3c4ccccc4CCc4ccccc43)n2C)n(C)c1=O	-19.9	?	?	-1.3%
CCOC(=O)c1nnn(-c2nonc2N)c1-c1ccc(Br)cc1	-6.1	15.5%	?	-2.7%
Cc1cccc(-c2noc(CN(C(=O)c3ccc4c(c3)OCO4)C(C)C)n2)c1	0.4	/	4.9%	?
CCN(CC)S(=O)(=O)c1ccc(N2CCOCC2)c(NC(=O)c2cnccn2)c1	?	11.7µM*	8.28µM*	-28.0%
Cc1cc(N2CCCC2)ccc1NC(=O)COc1ccccc1	-23.5	?	14.7µM*	?
CN(C)CCCN(C(=O)C1=COCCO1)c1nc2ccc(Br)cc2s1	6.1	?	?	12.6µM*
Cc1cccc(N2C(=O)CSC23C(=O)N(CC(=O)Nc2cccc(Cl)c2)c2ccccc23)c1 (centres undefined)	18.6	/	/	/
CSc1nc2nc(-c3ccccc3)cc(C(F)(F)F)n2n1	-29.4	1.2%	4.15µM*	?
CN1CCc2cccc3c2C1Cc1ccc(O)c(O)c1-3 (centres undefined)	20.6	10.4µM*	?	17.8%
COCCCNC(=O)c1sc2nc(C)c(C(=O)Nc3ccc(C)cc3C)c(-c3ccc(Br)cc3)c2c1N	-17.7	/	/	/
O=C(Cn1c(=O)n(-c2ccc(F)cc2)c(=O)c2sc3ccccc3c21)NC1CCCCC1	-1.5	/	/	/
COC(=O)C1=C(C)Nc2sc(C(N)=O)c(N)c2C1c1ccncc1 (centres undefined)	24.6	?	-28.8%	?
COc1cc(/C=C2\CCC(C3CCCC3)C2=O)cc(OC)c1OC (centres undefined)	?	0.0%	-20.4%	-28.7%
COC(=O)c1cc2oc(C)cc2n1Cc1c(C)cc(C)cc1C	17.5	/	/	/
O=S(=O)(Nc1cccc(-c2ccc(N3CCCCCC3)nn2)c1)c1ccccc1F	58.1	14.7µM*	98.7%	-7.3%
Oc1ccc(NCc2ccc(OCc3ccccc3Cl)cc2)cc1	6.6	/	/	/
O=C1/C(=C\c2ccccc2)CCC/C1=C/c1ccccc1	-40.0	/	/	-7.6%
CCOCC(=O)Nc1cc(C(F)(F)F)ccc1Oc1cccc(Br)c1	-12.4	0.465µM*	?	-20.4%
CN(C)c1ccc(C(C(=O)NCC2CCCO2)N(Cc2ccccc2)C(=O)c2snc(C(N)=O)c2N)cc1 (centres undefined)	-16.8	-0.2%	?	-5.6%
COc1ccccc1CC(=O)Nc1ccc2nc(N3CCC(C)CC3)cc(C)c2c1	-6.7	/	/	/
O=C(CNC(=O)c1ccc(S(=O)(=O)N2CCCC2)cc1)N/N=C/c1c(Cl)cccc1Cl	-71.6*	-27.1%	-18.3%	?

Compound activity (PubChem BioAssay)
